The other results are listed elsewhere or left out. The true hit rate is not given.
B1: VH:VL chains; a variant is named by its letters at X, in order (parent)
chain 1: QVQLVQSGAEVKKPGASVKVSCKASGYTFTDYXMHWVRQAPGQGLEWMGXVNPNXXXTTYNQKFEGRVTMTTDTSTSTAYMELRSLRSDDTAVYYCARXNXLDXWGQGTTVTVSS
chain 2: DIQMTQSPSSLSASVGDRVTITCSVSSSVSSIYLHWYQQKPGKAPKLLIYSTSNLASGVPSRFSGSGSGTDFTLTISSLQPEDFATYYCQVYSGYPLTFGGGTKVEIK

Variants of: B1
Test: yeast display scFab, FACS + sequencing
Conditions: with MET
Method in brief: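 A yeast surface library of scFab variants carrying heavy-chain CDR mutations went through two magnetic enrichment rounds on Protein A beads coated with HGFR-Fc, then FACS. For sorting, cells were labelled for 3 h at room temperature with 1 nM HGFR-Fc and anti-Myc in PBSB containing 1% milk, and the top 50% of antigen-positive cells were gated. Input and round-3 sorted populations were deep sequenced in two replicates. A sequence was called an antigen binder if it appeared in both antigen-positive samples and a non-binder if it appeared only in the input.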

Variant | antigen binding call
VEGTSSLD | no binding
FKGEGFGS | no binding
FRGEGAVS | binds
FAATDSVS | no binding
YRGEGAVS | binds
FRGEGSVS | binds
VRKRGALD | binds
VTERSALD | no binding
VRRRGALD | binds
VEEEGALD | no binding
VGGTSALD | no binding
VRRGGALD | binds
VKEKGALD | no binding
ATGEADAS | no binding
DAEATSWV | no binding
DTGTGAGD | no binding
AEEKGSGD | no binding
VRTEDSWA | no binding
YRGKGAWA | binds
VRTEDDVA | no binding
VRTEDAWA | binds
YKGKGAWA | binds
VKGKGASA | no binding
VRGKGASA | binds

Variant | antigen binding call
YATKGAWA | no binding
VARADSGV | no binding
VEAGDAAV | no binding
VRGGDDWA | no binding
VEGGGAWA | no binding
VRGKGAWA | binds
YRGKSSWA | binds
YEGTGSWA | no binding
YRGKGSWA | binds
YKGKGSWA | binds
DAARGDAA | no binding
DTGTGAGV | no binding
YRGAGAWV | binds
YRGAGSGV | binds
VTGTGAGV | no binding
YRGTGAGV | binds
YRGAGAGV | binds
YETGNVWF | no binding
DKEGGAVV | no binding
DAGGGDWV | no binding
VTTRADVF | no binding
DGGRAFWF | no binding
VARKGVGV | no binding
YRGAGALV | binds

Variant | antigen binding call
YTGTSDWV | no binding
YARADSSV | no binding
YRRGSASV | binds
YKRRDAWV | no binding
YKRGSASV | binds
VKEADAWV | no binding
YKRGSAWV | binds
YTRGSAWV | no binding
YRRGSSSV | binds
SKKGDFWV | no binding
VETEGDWD | no binding
VRAETDVY | no binding
YRRGSSLV | binds
DAEGDAGD | no binding
VKGRASAS | no binding
VKGRGSGS | binds
VKGGSFGS | no binding
VKGRGAGS | binds
VGGRGDGS | no binding
VTEGGDVA | no binding
YTTGGDWA | no binding
DATGGSVD | no binding
DTGGDDGF | no binding
YARADDAS | no binding

Variant | antigen binding call
VEGEDAAA | no binding
VRTGGAAA | binds
VRRGGSAA | binds
VRRGGAAA | binds
VETGGAAA | no binding
VETGGAVA | no binding
VEGGGDWA | no binding
VEGAASWF | no binding
YRKGAASD | binds
YRKGSASD | binds
SRKGAASD | no binding
VRARGALV | binds
YRAKSALV | binds
YRARGALV | binds
VRAGDALV | no binding
YTAGSALV | no binding
VEAGDALV | no binding
VGGTGDVF | no binding
DGGADVGA | no binding
DKGTDVGA | no binding
FRRGSSGS | binds
FRRGGSGV | binds
FARGASGV | no binding
FRRGSSGD | binds

Variant | antigen binding call
FRRGGSGS | binds
DAGAAAGD | no binding
DKREADVA | no binding
FRAGGSAA | binds
FEEEGSAA | no binding
FKKGSAVA | binds
FKKGSFGA | no binding
FKGEGDAA | no binding
VKRGSSAA | binds
FKGEDAVA | no binding
FKKGSSAA | binds
ATTKSDAA | no binding
SREAADWV | no binding
DAGGGDVA | no binding
DARENAGY | no binding
DEGTGALA | no binding
FKRGSSAA | binds
FRRGSSAA | binds
FKRKNSAA | no binding
FRRGDSAA | binds
FGRGSSWA | no binding
FRRGGSAA | binds
DGERTAGV | no binding
VREEGDGA | no binding

Variant | antigen binding call
VTTGGDGV | no binding
YTAGSDWY | no binding
YRARGAWY | binds
DRAGDDWY | no binding
YRAGGAWY | binds
YRAGGDWY | binds
YRAGGYWY | binds
DGGTSYSV | no binding
SKEAGYSV | no binding
VTGEDDAV | no binding
ATGANSLD | no binding
YRKGGAWY | binds
YRAKGAWY | binds
YEKGGDVY | no binding
DGGTNDVD | no binding
DTKAASWV | no binding
YKKGSSLF | binds
VKKGSSLF | binds
VKKESSGF | no binding
VKGRADSF | no binding
YKERGDVF | no binding
YRTADDWV | no binding
YRKGGAWV | binds
YRKEAAWV | binds

Variant | antigen binding call
SAEGGSSA | no binding
FGAKTASF | no binding
YTAGSDVA | no binding
YRAAGDVA | binds
YAAGGDVA | no binding
DRGRSDVA | no binding
VRAGDDVA | no binding
VRGGSDVA | no binding
YRGGSDVA | binds
YRAGDDVA | binds
YRAETDVA | no binding
DAGGGAAV | no binding
AGGGNDWV | no binding
VAAKNDGA | no binding
VAKENAVA | no binding
YRKGSSGF | binds
YGKGTSGF | no binding
YRKGSSLF | binds
YRGGASWV | binds
YETTDSWV | no binding
YTKAASWV | no binding
YTRGASWV | no binding
YRGASSWV | binds
YAEATDLY | no binding

Variant | antigen binding call
VTEGDSGV | no binding
VTTGSASF | no binding
DTEEGDWV | no binding
YRRGSAVD | binds
DRRGDASD | no binding
YRGEGASD | binds
YRRGDASD | binds
YRRGSASD | binds
YTGTSASD | no binding
YTAAADLV | no binding
YETEGDVF | no binding
YRRGGASD | binds
DAGGGAVY | no binding
YRGKGALA | binds
YRKGAALA | binds
YRGKGSLA | binds
YRKKGDLA | no binding
YRGRSALA | binds
YTGRAALA | no binding
VTGTGDGV | no binding
AETKGAVA | no binding
DGGENAGD | no binding
VAGGDAVV | no binding
YRGKSALA | binds

Variant | antigen binding call
FAAGGAAS | binds
FRGGGAVS | binds
FAAGGAWA | no binding
FAGTSVGS | no binding
FAGGSFAS | binds
FAGGGFAV | no binding
FAAGSSGS | no binding
FREGGAVS | no binding
FRGGGSVS | binds
DTERDDAV | no binding
DGGTGDVF | no binding
FAGGGAGS | binds
FAGGGAGA | no binding
FAGGGASD | no binding
YTEEGDWV | no binding
SAAGGDVA chain 1 L45S | no binding
YRKGSALD | binds
YRKGTAGD | binds
YEKGGDVD | no binding
YRKGSAGD | binds
YRRANFLD | no binding
YEKGGAGD | binds
YEGGGDGD | no binding
